Assay [1] can be described thus: stimulators of nuclear beta-catenin in C2C12, primary screen, imaging, WNT3A-conditioned medium, mouse C2C12, NPC library (AID 1117326; in the data active = nuclear beta-catenin stimulation mostly above about 4.2%, no sharp cut-off; inactive = mostly below about 10%). The following applies: stronger effect = higher value.
A short description of assay [2]: stimulators of insulin release from INS-1E, primary screen, cell-based, 5 mM glucose, NPC library (AID 1117329;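 active = compound raises insulin release from rat beta cells at 5 mM glucose, no numeric limit stated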). The note with it: rat INS-1E insulin secretion, at 10 µM, stronger effect = higher value.
Assay [3] is described as follows: growth inhibition of GSK3B-pretreated HCT116 cells – cell-based, CellTiter-Glo, 0.2 to 20 µM (AID 1117336;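 active = compounds lowering colon cancer cell viability after pretreatment blocking the GSK3B kinase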). The following applies: HCT116 viability after GSK3B inhibitor, at 20 µM, stronger effect = higher value. Background: Cellular ATP, detected with luciferase, serves as a proxy for viable cell number.
Assay [4] in a line: inhibition of endothelial tube formation, primary screen, imaging, VEGF stimulated, CD31 staining, tube area, NPC library (AID 1117340;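 active = compound that reduces growth-factor-driven endothelial tube area in a mixed cell culture, no cutoff stated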). The note with it: VEGF-stimulated ADSC/ECFC co-culture, at 10 µM, stronger effect = higher value.
Assay [5] in a line: glucagon-like peptide 1 release enhancers, primary assay, NCI-H716 cell line, NPC library (AID 1117341;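 active = compound raises GLP1 secretion from the human gut endocrine cells, with no numeric limit stated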). The following applies: NCI-H716 cells, at 10 µM, stronger effect = higher value.
Assay [6] can be described thus: HCT116 colon cancer cell growth inhibition, primary screen, CellTiter-Glo luminescence, NPC library (AID 1117342;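 active = compounds that lower survival of HCT116 colon cancer cells in the luminescence readout, no numeric limit stated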). The following applies: at 20 µM (top of the series).
Assay [7] can be described thus: CellTiter-Glo luminescent readout of SW480 viability loss, NPC library primary (AID 1117343). The following applies: CellTiter-Glo luminescence; at 20 µM (top of the series).
Assay [8] can be described thus: decreased DLD-1 cellular survival, CellTiter-Glo luminescent readout, NPC compound collection, primary HTS (AID 1117346;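 active = compounds that lower survival of DLD-1 colon cancer cells in the luminescence readout, no cutoff given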). The note with it: DLD-1 viability, CellTiter-Glo luminescence; at 20 µM (top of the series).
Assay [9] concerns the target 6-phosphogluconate dehydrogenase, decarboxylating (Homo sapiens) (UniProt P52209). The assay can be described thus: 6PGD enzyme inhibitors, primary screen, biochemical, human, recombinant enzyme, NADPH absorbance (AID 1159550;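 active = at least 20% inhibition of 6-phosphogluconate dehydrogenase activity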). The note with it: recombinant 6PGD, NADPH absorbance 341 nm; at 10 µM; stronger effect = higher value.

Structures are written as SMILES. The source made the active and inactive calls.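 Rule for the calls, unless noted: active = compounds that lower viability of the colon cancer cells in the luminescence readout, with no numeric limit stated; inactive = the rest.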

Chain of 6-phosphogluconate dehydrogenase, decarboxylating (Homo sapiens) (P52209 whole entry, looked up): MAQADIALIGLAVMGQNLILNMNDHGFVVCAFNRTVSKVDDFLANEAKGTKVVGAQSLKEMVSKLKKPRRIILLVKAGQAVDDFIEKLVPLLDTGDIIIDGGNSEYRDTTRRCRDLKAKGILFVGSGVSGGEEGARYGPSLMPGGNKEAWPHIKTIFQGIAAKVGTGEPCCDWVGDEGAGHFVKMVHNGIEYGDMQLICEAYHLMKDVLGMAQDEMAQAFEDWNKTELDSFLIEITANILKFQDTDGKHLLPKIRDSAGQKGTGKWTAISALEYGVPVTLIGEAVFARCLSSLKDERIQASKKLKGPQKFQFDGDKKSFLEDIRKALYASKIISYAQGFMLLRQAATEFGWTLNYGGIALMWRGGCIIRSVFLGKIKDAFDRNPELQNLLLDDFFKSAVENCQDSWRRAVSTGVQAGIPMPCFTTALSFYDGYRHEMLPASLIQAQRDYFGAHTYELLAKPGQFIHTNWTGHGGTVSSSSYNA

Consider `CN1[C@@H]2CC[C@H]1CC(OC(=O)C(O)c1ccccc1)C2` (stereo not given in full), for which the nuclear beta-catenin stimulation in assay [1] (at 10 µM) is -0.1% (inactive); in assay [1] (stimulation, at 2 µM) it was -2.6%. Also, in [2], the insulin secretion stimulation is 3.1% (inactive). In assay [3], the viability decrease was 15% (inactive). The tube area decrease in [4] is -13.1% (inactive). For the same compound, the GLP1 secretion stimulation in assay [5] is 1% (inactive). Besides, the inhibition of viability in assay [6] is 28% (inactive). Besides, the values for the viability decrease (inhibition) in [7] and in [8] were 22.2% (inactive) and -0.2% (inactive), respectively. Moreover, the inhibition (in general, the change of the read-out against control, counted positive when it falls) in assay [9] is -3.32% (inactive).

For `Nc1c(Br)cc(Br)cc1CNC1CCC(O)CC1` (stereo not given), the nuclear beta-catenin stimulation is 1.6% (inactive) in [1] (at 10 µM) and 0.3% in assay [1] (stimulation, at 2 µM). The insulin secretion stimulation in assay [2] was 4.7% (inactive). The viability decrease in assay [3] is 33.6% (inactive). The tube area decrease in assay [4] was 20.4% (inactive). Also, the GLP1 secretion stimulation in assay [5] was -1.7% (inactive). Further, the inhibition of viability in assay [6] was 34.3% (inactive). Moreover, the viability decrease (inhibition) is 11.2% (inactive) in assay [7] and 14% (inactive) in [8]. Further, the inhibition in assay [9] is -12.9% (inactive).

Turning to `CN(C)C(=O)Nc1ccc(Cl)c(Cl)c1`, the nuclear beta-catenin stimulation in assay [1] (at 10 µM) is 3.6% (inactive); in assay [1] (stimulation, at 2 µM), 0.5%. Also, in assay [2], the insulin secretion stimulation was -2.3% (inactive). The viability decrease in assay [3] is -3.75% (inactive). In addition, the tube area decrease in [4] is -17.1% (inactive). In addition, in assay [5], the GLP1 secretion stimulation is -0.7% (inactive). The inhibition of viability in [6] is -2.8% (inactive). For the same compound, the viability decrease (inhibition) was 11.2% (inactive) in assay [7] and 13.6% (inactive) in [8]. For the same compound, the inhibition in assay [9] is -8.44% (inactive).

For `CCN(CCCCOC(=O)c1ccc(OC)c(OC)c1)C(C)Cc1ccc(OC)cc1` (stereo not given), the nuclear beta-catenin stimulation is 0.6% (inactive) in [1] (at 10 µM) and 0.5% in [1] (stimulation, at 2 µM). Also, the insulin secretion stimulation in [2] was 49.6% (active). Besides, the viability decrease in assay [3] is -125% (inactive). Further, the tube area decrease in assay [4] is 23.2% (inactive). Moreover, in assay [5], the GLP1 secretion stimulation is 0.3% (inactive). For the same compound, the inhibition of viability in assay [6] was 26.7% (inactive). For the same compound, the viability decrease (inhibition) in assay [7] is 20% (inactive); in assay [8], 8% (inactive). The inhibition in assay [9] was -12.1% (inactive).

With `C[C@@H]1C[C@H]2[C@@H]3CCC4=CC(=O)C=C[C@]4(C)[C@@]3(F)[C@@H](O)C[C@]2(C)[C@@]1(O)C(=O)COP(=O)(O)O`, the nuclear beta-catenin stimulation in assay [1] (at 10 µM) was 1.2% (inactive); in [1] (stimulation, at 2 µM), 0.8%. The insulin secretion stimulation in assay [2] was -6.4% (inactive). For the same compound, the viability decrease in assay [3] was -4.3% (inactive). Besides, the tube area decrease in assay [4] is 0.7% (inactive). The GLP1 secretion stimulation in assay [5] is -2.2% (inactive). Moreover, the inhibition of viability in [6] is 2.57% (inactive). In addition, the values for the viability decrease (inhibition) in assay [7] and in assay [8] were 24.1% (inactive) and -4.8% (inactive), respectively. Besides, the inhibition in [9] is -4.39% (inactive).

Take `C1CCC(C(CC2CCCCN2)C2CCCCC2)CC1` (stereo not given): the nuclear beta-catenin stimulation was 22.1% (inactive) in assay [1] (at 10 µM) and 1.1% in assay [1] (stimulation, at 2 µM). In assay [2], the insulin secretion stimulation was 7.6% (inactive). In addition, in assay [3], the viability decrease is 101% (active). The tube area decrease in assay [4] was 9.8% (inactive). Further, the GLP1 secretion stimulation in [5] is 4.9% (inactive). In addition, the inhibition of viability in assay [6] is 100% (active). Besides, the viability decrease (inhibition) in assay [7] was 120% (active); in assay [8], 103% (active). In [9], the inhibition was 12.3% (inactive).

`CS(=O)(=O)c1ccc([C@@H](O)[C@@H](CO)NC(=O)C(Cl)Cl)cc1`: the nuclear beta-catenin stimulation in assay [1] (at 10 µM) is 2.7% (inactive); in assay [1] (stimulation, at 2 µM), 2.3%. Further, the insulin secretion stimulation in assay [2] was 1% (inactive). Besides, in [3], the viability decrease is -30.5% (inactive). In assay [4], the tube area decrease was 42.1% (active). In addition, in assay [5], the GLP1 secretion stimulation is 0.4% (inactive). Moreover, in assay [6], the inhibition of viability is 2% (inactive). For the same compound, the figures for the viability decrease (inhibition) in [7] and in assay [8] were -9.6% (inactive) and -4% (inactive), respectively. In addition, the inhibition in assay [9] is -8.02% (inactive).

For `COc1cc(/C=C/C(=O)CC(=O)/C=C/c2ccc(O)c(OC)c2)ccc1O`, the nuclear beta-catenin stimulation in assay [1] (at 10 µM) is 1.5% (inactive); in assay [1] (stimulation, at 2 µM), -2.5%. Also, the insulin secretion stimulation in assay [2] is 1.35% (inactive). The viability decrease in [3] was 26.1% (inactive). Also, the tube area decrease in assay [4] was -1.2% (inactive). The GLP1 secretion stimulation in assay [5] is -0.1% (inactive). In addition, in assay [6], the inhibition of viability is 11.9% (inactive). Further, the figures for the viability decrease (inhibition) in [7] and in [8] were -4.1% (inactive) and -7.3% (inactive), respectively. Also, in assay [9], the inhibition is 8.75% (inactive).

`Cc1ccsc1/C=C/C1=NCCCN1C`: the nuclear beta-catenin stimulation in assay [1] (at 10 µM) was -0.7% (inactive); in assay [1] (stimulation, at 2 µM) it was 0.1%. Besides, the insulin secretion stimulation in assay [2] is 0.2% (inactive). Besides, in assay [3], the viability decrease was -25.2% (inactive). The tube area decrease in assay [4] is -9.8% (inactive). Besides, the GLP1 secretion stimulation in assay [5] was -0.1% (inactive). Further, the inhibition of viability in assay [6] is 39.5% (inactive). The viability decrease (inhibition) in assay [7] was 90.9% (active); in [8] it was 87.6% (active). For the same compound, in assay [9], the inhibition was 5.11% (inactive).

`NC(=NCCCCCCN=C(N)/N=C(\N)Nc1ccc(Cl)cc1)/N=C(\N)Nc1ccc(Cl)cc1`: the nuclear beta-catenin stimulation was -2.3% (active) in assay [1] (at 10 µM) and 45.4% in assay [1] (stimulation, at 2 µM). Besides, the insulin secretion stimulation in [2] was 36.6% (active). Moreover, in assay [3], the viability decrease is 120% (active). Moreover, the tube area decrease in [4] was 111% (active). In addition, the GLP1 secretion stimulation in assay [5] was 161% (active). Besides, the inhibition of viability in assay [6] was 125% (active). The results for the viability decrease (inhibition) in assay [7] and in assay [8] were 166% (active) and 101% (active), respectively. For the same compound, the inhibition in assay [9] was -5.13% (inactive).

`CCN(CC)CCOC(=O)C(Cc1cccc2ccccc12)CC1CCCO1` (stereo not given): the nuclear beta-catenin stimulation in assay [1] (at 10 µM) is 0.6% (inactive); in [1] (stimulation, at 2 µM) it was 0.5%. Moreover, the insulin secretion stimulation in assay [2] was 7.9% (inactive). In addition, in assay [3], the viability decrease was -120% (inactive). Further, in [4], the tube area decrease was -1.6% (inactive). For the same compound, in assay [5], the GLP1 secretion stimulation was 8.3% (active). Further, the inhibition of viability in assay [6] was 26.1% (inactive). The figures for the viability decrease (inhibition) in assay [7] and in assay [8] were 37.7% (inactive) and 2.6% (inactive), respectively. Moreover, the inhibition in assay [9] is -4.35% (inactive).

Turning to `Cc1ccc(C(=O)c2ccc(CC(=O)O)n2C)cc1`, the nuclear beta-catenin stimulation in assay [1] (at 10 µM) was 5.9% (inactive); in assay [1] (stimulation, at 2 µM) it was 3.5%. The insulin secretion stimulation in assay [2] was 0.4% (inactive). Also, in assay [3], the viability decrease was -13.7% (inactive). In addition, the tube area decrease in assay [4] is -2.5% (inactive). For the same compound, the GLP1 secretion stimulation in assay [5] is 3.1% (inactive). The inhibition of viability in [6] is -3.2% (inactive). The viability decrease (inhibition) in assay [7] is -14.3% (inactive); in [8] it was 4.3% (inactive). In assay [9], the inhibition is 9.71% (inactive).

`O=C(CCCN1CCN(c2ccccn2)CC1)c1ccc(F)cc1`: the nuclear beta-catenin stimulation is 0.1% (inactive) in assay [1] (at 10 µM) and -1% in assay [1] (stimulation, at 2 µM). Further, the insulin secretion stimulation in assay [2] was 7.45% (inactive). The viability decrease in [3] was 31.5% (inactive). Further, the tube area decrease in assay [4] is -12.3% (inactive). The GLP1 secretion stimulation in assay [5] is -0.3% (inactive). Further, the inhibition of viability in assay [6] was 51% (active). In addition, the results for the viability decrease (inhibition) in assay [7] and in [8] were 11.4% (inactive) and 20.2% (inactive), respectively. Also, in [9], the inhibition is 1.29% (inactive).

For the compound `Nc1ccc(C(=O)O)c(O)c1`, the nuclear beta-catenin stimulation in assay [1] (at 10 µM) was 0.9% (inactive); in [1] (stimulation, at 2 µM), 1.5%. Also, the insulin secretion stimulation in assay [2] was 0.1% (inactive). Further, in assay [3], the viability decrease is -46.6% (inactive). The tube area decrease in assay [4] is 15.9% (inactive). For the same compound, the GLP1 secretion stimulation in assay [5] is -6% (inactive). Besides, the inhibition of viability in assay [6] was -12.6% (inactive). The viability decrease (inhibition) in assay [7] was 12.5% (inactive); in [8] it was -27.1% (inactive). Also, in [9], the inhibition was 6.71% (inactive).

In the case of `CC(=O)O[C@]1(C(C)=O)CC[C@H]2[C@@H]3C=C(Cl)C4=CC(=O)CC[C@]4(C)[C@H]3CC[C@@]21C`, the nuclear beta-catenin stimulation was 1.1% (inactive) in assay [1] (at 10 µM) and -0.3% in [1] (stimulation, at 2 µM). Further, the insulin secretion stimulation in assay [2] is 0% (inactive). For the same compound, the viability decrease in [3] was 56.2% (active). Besides, in assay [4], the tube area decrease was 22.4% (inactive). Also, the GLP1 secretion stimulation in assay [5] is 1.3% (inactive). Also, the inhibition of viability in assay [6] was 52.6% (active). Besides, the viability decrease (inhibition) in assay [7] was 57.1% (active); in [8], 7.1% (inactive). Besides, the inhibition in [9] was -12% (inactive).

Source of the values: PubChem BioAssay.
